Source: PubChem BioAssay (Broad Institute)
Only a selection was taken, and hits are over-represented in it overall.
Tg IFNy HTS: blocks Toxoplasma gondii growth in the presence of IFN-gamma; Toxoplasma gondii growth in IFN-gamma-treated host cells; active compounds read low; activity change, negative = inhibition, % (test concentration not listed); actives 3.8% (n = 69,000); in the data active means activity change below about -70%, passing the limit was not always enough;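 further: host cells are HeLa cells infected with Toxoplasma gondii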
* hit, by the source's call; ! = not active in a repeat.

SMILES	Tg IFNy HTS
O=C(O)CCc1ccc(NCc2cccc(Oc3ccccc3)c2)cc1	14
Oc1ccc([C@H]2COc3cc(O)ccc3C2)cc1	-73*!
COc1ccc(NC(=O)c2ccc3nc(-c4ccoc4)c(-c4ccoc4)nc3c2)cc1OC	57
COc1cccc(C(=O)N2CCC3(CC2)CCn2c(-c4ccc(C(N)=O)cc4)cnc23)c1	7
Cc1onc(-c2ccccc2)c1CNC(=O)NC1CCN(C(=O)OCc2ccccc2)CC1	-82*
Cc1nc2cc(C3CCCN(C(=O)C(C)C)C3)[nH]n2c(=O)c1C (stereo not given)	4
Cc1cc(-c2cnc(N3CCCC3)nc2C2CCN(C(=O)c3n[nH]c4c3CCC4)CC2)on1	-82*
Cc1ccc(CN2CC[C@@H]3OCCN(C(=O)c4cnccn4)[C@@H]3C2)cc1C	-3
CNC(=O)c1cc(=O)n(CC(=O)Nc2ccc(Cl)cc2)c2ccccc12	1
COc1ccc(-c2nnc(-c3nc(NCc4ccccc4Cl)c4ccccc4n3)o2)cc1	161
O=C(Cc1cccs1)N1CCc2c([nH]c3ccccc23)C1c1ccc(F)cc1 (stereo not given)	-17
CN1C(=O)c2cc(NC(=O)Cc3cccs3)ccc2OC[C@H]2O[C@@H](CC(=O)NCC3CCCCC3)CC[C@@H]21	-23
Cc1nnc(NC(=O)CSc2ccccn2)s1	10
COc1c(C)cc(-c2cncc(C(N)=O)c2)cc1C	-5
COCCCNC(=O)c1nc(-c2ccc(Cl)cc2)n2c1CCCCC2	-50
Cc1cc(NCC2CCCNC2)nc(N2CCCCC2)n1 (stereo not given)	-8
COc1ccc(-c2cc3c(=O)n(Cc4nc(-c5ccc(OC(C)C)cc5)oc4C)ccn3n2)cc1	-54
COC(=O)c1c(NCc2cc(F)cc(F)c2)c2cccc(Cl)c2[nH]c1=O	-98*
COc1ccc(-c2ccnc(SC)n2)cc1	-82*
Cc1ccc(-c2nc(CCNC(=O)C(=O)Nc3c(C)cccc3C)cs2)cc1	-50
CC1(C)Cc2ccccc2-c2nc(-c3ccccc3)oc(=O)c21	6
CSc1ccc2cc(CN(C)Cc3ccncc3C)c(=O)[nH]c2c1	-1
CC1CCCCN1S(=O)(=O)c1ccc2c(c1)CCC(=O)N2CC(=O)NCc1ccccc1 (stereo not given)	-23
Cc1ncc(CO)c(CO)c1O	6
Cc1ccc(C(=O)N2CCCC(c3nn(C)c4ncccc34)C2)s1 (stereo not given)	59
SMILES	Tg IFNy HTS
Cc1cc(C)cc(NC(=O)N2CCC3(CC2)Nc2cc(C)ccc2-n2cccc23)c1	-108*
Cc1cccc(C)c1NC(=O)/N=C1/CCCN1C	9
O=C(Cn1cc(C(=O)NCC2(c3ccccc3)CCCC2)ccc1=O)Nc1nccs1	0
Cc1noc(-c2ccnc(-n3ncc(C(=O)NCCc4c[nH]c5ccccc45)c3C)c2)n1	3
CCOc1ccccc1-c1ccccc1NC(=O)c1cc(-c2ccc(F)cc2)no1	-9
COc1ccc(S(=O)(=O)N2CCC3(CC2)Nc2ccc(Cl)cc2-n2cccc23)cc1	-52
CCCCc1ccc2nc(NC(=O)OC)[nH]c2c1	-32
Cn1nc(C(F)(F)F)c(-c2ccc(Br)cc2)c1NC(=O)C1CCC1C(=O)O (stereo not given)	-10
CCN(Cc1noc(C)n1)C(=O)c1ccc2cccc(Cl)c2n1	3
NC(=O)c1ccc(I)c([N+](=O)[O-])c1	20
CCn1ncc(CN2CCN(C(c3ccccc3)c3ccccc3)CC2)c1C	-18
COc1ccccc1N1CCN(Cc2nc(-c3ccc(Br)cc3)cs2)CC1	-72*
CCCOCCN1CCN(c2ncc(C)c(N(C)C)n2)CC1	-4
CC(=O)c1cccc(NC(=O)Nc2nc(SCc3ccc(F)cc3)ns2)c1	-107*
CCN(Cc1ccccc1)C(=O)Cn1nc(C)c2sc(-c3ccccc3)nc2c1=O	-34
c1ccc(CSc2nccc(-c3ccc4c(c3)CCO4)n2)cc1	-81*
COc1ccc(-c2ccccc2OC(C)C(N)=O)c(OC)c1 (stereo not given)	10
Cc1ccc(OCC2CCCN(C(=O)c3ccc(-n4cnnc4)cc3)C2)cc1 (stereo not given)	-16
CCN1c2cc(C)ccc2-n2cccc2C12CCN(C(=O)Nc1ccc(Cl)cc1)CC2	252
COc1cccc(Cn2nc(C(=O)N3CCCC(O)C3)c3c2CCN(Cc2cccnc2)C3)c1 (stereo not given)	0
CC(=O)Nc1cccc(-c2cc3c(cc2C(N)=O)OCO3)c1	2
O=C(NCC1CCCO1)c1nc(-c2cn(Cc3ccccc3)cn2)n2ccccc12 (stereo not given)	1
O=C(Nc1cccc(-c2cc3ccccc3oc2=O)c1)c1ccc(Br)o1	23
Cn1nnc2c1C(COCC1CC1)CNC2 (stereo not given)	8
CN(C)c1ccc(NC(=O)c2cccs2)cc1	38
Cc1ccc(-c2cncc(C(=O)N3CCOCC3)n2)c(-n2nc(C)cc2C)c1	5
O=S(=O)(Cc1ccccc1)N1CCC2(CC1)Nc1ccc(Cl)cc1-n1cccc12	-60
COc1ccc2oc(C(=O)N(Cc3ccccn3)C3CCCC3)cc2c1	13
CC(C)Nc1ncnc2c1cnn2-c1ccc(Cl)cc1	-73*
CCN(CC)C(=O)Oc1ccnc2cc(Cl)ccc12	-40
